Assay results as given in PubChem BioAssay AID686978 (National Center for Advancing Translational Sciences (NCATS), 2013).
Out of some 420,000 compounds screened, about 64,000 (15%) were called active. Another 27% or so got no clear call; they are omitted. Not all results are given here. Values without a mark were called inactive. Calls follow the shape of the dose curve; as a rule, active = well fitted inhibition curve with a large enough effect; inconclusive = small, poorly fitted or top-dose-only effect; inactive = flat fitted curve, though single readings scatter.

Experiment: qHTS for Inhibitors of human tyrosyl-DNA phosphodiesterase 1 (TDP1): qHTS in cells in absence of CPT; also: nearly all actives have a fitted effect of over 55% in size
Details: DT40 Tdp1-/- hTDP1 cells, no CPT, ATP luminescence, 48 h; activity change, negative = growth inhibition: at 46.2 µM (top of the series)
Text: Human tyrosyl-DNA phosphodiesterase 1 (TDP1) is a novel repair gene, and we propose to use it as a new target for anticancer drug development. TDP1 is not an essential protein, but under treatment with topoisomerase I poison (camptothecin: CPT), TDP1 works as a critical factor for cell survival. To directly identify novel TDP1 inhibitors active in a cellular environment, we have knocked-out the Tdp1 gene in chicken DT40 cells (Tdp1-/-) and generated a complemented counterpart cells that contains a stable transfection of the human TDP1 gene (Tdp1-/-;hTDP1 cells). For the primary screen, Tdp1-/-;hTDP1 cells will be exposed to small molecules in the presence or absence of CPT, and their growth kinetics will be evaluated after 48 hours by measuring ATP activity. […] The hit compounds will then be evaluated in the presence or absence of CPT using Tdp1-/- cells. […] In tertiary assays, biochemical gel-based assays will be used to assess whether the hit compounds specifically target TDP1.
To this end, we have screened this cell line against the MLSMR in two primary screens. In one screen we add CPT and in the other we screen in the absence of CPT; this AID represents the screen where CPT was absent.
NIH Chemical Genomics Center [NCGC]
NIH Molecular Libraries Probe Centers Network [MLPCN]
Assay Submitter (PI): Yves Pommier, NCI
DT40-hTDP1 cells without 20 nM Camptothecin (add 20 microL of DMSO in 1 L of cell culture medium) were dispensed at 400 cells/5microL/well in tissue culture treated 1536-well white wall/solid bottom assay plates (Greiner Bio-One North America, NC, U.S.A.) using a Multidrop Combi 8 channel dispenser (Thermo Fisher, Waltham, MA, USA). 23 nL compounds and controls were transferred using the pin tool (Kalypsys, San Diego, CA, USA) to the assay plates. The assay plates were then incubated at 37 masculineC for a minimum 48 hr. Three microL of Cell Titer Glo solution was added to the plates and incubated at RT in dark for 30 min. Luminescence was read using ViewLux (Perkin Elmer) with 1 sec exposure slow speed, high gain and 2x binning.
% is scaled to controls: 0 for no effect and ±100 for the full control effect; potency is read from the fitted curve at half-maximal effect.

| Structure (SMILES) | activity change, negative = growth inhibition | Potency |
| --- | --- | --- |
| O=C1c2ccccc2-c2ccccc2NC1O (stereo not given) | 11% |  |
| CCOc1ccccc1CNC(=O)c1cnc2c(-c3ccc(OCC)c(OCC)c3)c(C)nn2c1C |  | 11.6 µM (active) |
| Cc1ccc(C)c(S(=O)(=O)N2CCN(c3ncnc4sccc34)CC2)c1 |  | 3.66 µM (active) |
| Cc1cccc(NC(=O)CN2C(=O)CNC2=O)c1 | -8.76% |  |
| COc1ccc(OCC(O)CNC(=O)Nc2ccc(Cl)cc2)cc1 (stereo not given) | 10.9% |  |
| Fc1ccc(OCc2nn3c(Cn4nnc5ccccc54)nnc3s2)cc1 | -27.8% |  |
| Cc1cccc(NS(=O)(=O)c2cc(Cl)ccc2Cl)n1 | -14.9% |  |
| O=C(Nc1sc2c(c1-c1nc3ccccc3[nH]1)CCCC2)C1CC1 | -0.787% |  |
| CN1CCCc2cc(C#N)c(=O)[nH]c21 | -0.386% |  |
| O=C(COC(=O)c1ccc(S(=O)(=O)N2CCCCCC2)cc1)Nc1ccccc1C(F)(F)F | 1.22% |  |
| COc1ccc(C2(C#N)CCC(C(=O)O)CC2)cc1OC1CCCC1 (stereo not given) | -28.1% |  |
| CCN(CC)C(=O)C1=C(C)N(Cc2ccc(C(C)(C)C)cc2)C(=O)C(CC(=O)NCc2cccc3ccccc23)C1 (stereo not given) |  | 16.4 µM (active) |
| CC1CCc2c(sc(NC(=O)c3ccc(Cn4cc(Br)cn4)o3)c2C(N)=O)C1 (stereo not given) | -20.8% |  |
| CCC(C)NC(=O)c1ccccc1NC(=O)c1ccccc1N(C)S(C)(=O)=O (stereo not given) | -19.8% |  |
| Cc1ccccc1NC(=O)NNC(=O)OC(C)(C)C | -0.379% |  |
| Cc1ccc(CN2CCN(Cc3cn(C)nc3-c3ccccc3)CC2CCO)o1 (stereo not given) | -4.56% |  |
| O=C(C[C@H]1C[C@H](C(=O)N2CCOCC2)[C@@]2(CCC3CCCC3)c3[nH]c4ccc(Cl)cc4c3CCN2C1=O)NCc1ccco1 |  | 23.1 µM (active) |
| CC12CCC(=O)N1C(C(=O)Nc1ccc(F)c(F)c1F)CS2 (stereo not given) | -2.89% |  |
| Cc1cccc(OCc2nnc(SCn3nnc4ccccc4c3=O)o2)c1 | -13% |  |
| C[C@@H]1CN([C@@H](C)CO)C(=O)c2cc(Br)cnc2O[C@@H]1CN(C)C(=O)C1CCCCC1 | -14.5% |  |
| Cc1ccnc(NC(=O)C(C)N2C(=O)c3ccccc3C2=O)c1 (stereo not given) | 24.5% |  |
| CCn1c(SCc2ccc(C)cc2)nnc1-c1nn(-c2ccccc2)ccc1=O | -27.9% |  |
| Cc1cc(NC(=O)Nc2ccccc2)n(-c2ccccc2)n1 | 0.666% |  |
| Brc1ccc(-c2csc(N/N=C/c3ccc4c(c3)OCO4)n2)cc1 |  | 8.2 µM (active) |

| Structure (SMILES) | activity change, negative = growth inhibition | Potency |
| --- | --- | --- |
| COc1ccc(S(=O)(=O)N2CCN(C(=S)NCC3CCCO3)CC2)cc1OC (stereo not given) | 1.23% |  |
| CCCCSc1nnc2c(n1)OC=Nc1ccccc1-2 | -11.3% |  |
| CSc1ncc(C(=O)NCc2ccccc2Cl)c(C(F)(F)F)n1 | -28.9% |  |
| COc1ccc(/C=N/S(=O)(=O)c2ccccc2)cc1OC | -4.42% |  |
| CCOC(=O)c1cn(CC)c2cc(F)c(F)cc2c1=O | -3.3% |  |
| COc1cccc(/C=N/NC(=O)C(=O)N2CCCC2)c1 | -4.99% |  |
| CSCC(=O)N1CCCC(C(=O)c2cc(F)ccc2F)C1 (stereo not given) | -24.5% |  |
| CN1CCN(C(CNS(=O)(=O)c2cccs2)c2cccnc2)CC1 (stereo not given) | 7.04% |  |
| Cc1cn(C2CC(O)C(CO)O2)c(=O)n(CCCc2ccccc2)c1=O (stereo not given) | -14.7% |  |
| CCCc1nn(C)c2c(=O)[nH]c(-c3cc(S(N)(=O)=O)ccc3OCC)nc12 | 2.45% |  |
| CCc1ccccc1NC(=S)Nc1cc(OC)c(NC(=O)C(C)C)cc1OC | -17.7% |  |
| CCC1CCCCN1C(=O)CSc1nc(C)cc(C)n1 (stereo not given) | 1.91% |  |
| COc1cc(C2C(C(=O)c3ccc(C)o3)=C(O)C(=O)N2Cc2cccnc2)ccc1O (stereo not given) | -0.599% |  |
| COc1cc(SC)ccc1C(=O)Nc1nc(C)cs1 |  | 11.6 µM (active) |
| COc1ccc(-c2n[nH]c(C)c2-c2ccccc2OC)c(O)c1 |  | 20.6 µM (active) |
| COc1cccc(NC(=O)C2CCCN(c3ncnc4c3nc3n4CCCCC3)C2)c1 (stereo not given) |  | 20.6 µM (active) |
| CCN(CC(=O)Nc1c(F)cccc1F)C(=O)c1ccc(-c2ccc(C(C)=O)cc2)o1 | -4.02% |  |
| COCCN(C(=O)C(C)C)c1nnc(-c2ccc(C(C)(C)C)cc2)s1 |  | 20.6 µM (active) |
| O=C(c1cccs1)N1CCCC(c2nc(-c3ccc(F)cc3)no2)C1 (stereo not given) |  | 16.4 µM (active) |
| O=C(c1cccc(Br)c1)N1CCN(Cc2cc(=O)n3nc(-c4ccccc4)sc3n2)CC1 | 3.37% |  |
| CNC(=S)NNC(=O)c1ccc(N(C)C)cc1 | 16.8% |  |
| Cc1ccc2c(c1)C(O)(CC(=O)c1cccc(-n3cccc3)c1)C(=O)N2 (stereo not given) | 10.3% |  |
| CCCCN1C(=O)/C(=C(/C#N)C(N)=O)c2ccccc21 | -2.74% |  |
| Cc1ccc(-c2nc(C#N)c(NCCCn3ccnc3)o2)cc1 | -27.6% |  |

| Structure (SMILES) | activity change, negative = growth inhibition | Potency |
| --- | --- | --- |
| CCCCn1c(N)c(N(CCOC)C(=O)COc2c(C)cccc2C)c(=O)[nH]c1=O | -10.6% |  |
| CCN1CCN(C(=O)CCN2C(=O)c3ccccc3C2=O)CC1 | 6.03% |  |
| CC(C)n1c(O)c(N=Nc2ccccn2)c2ccccc21 | -8.18% |  |
| COc1ccc(/C=C2\SC(=S)N(CC(=O)NNC(=O)c3ccncc3)C2=O)cc1 | -2.19% |  |
| Cc1cc(C)c(S(=O)(=O)N2C=CC(C(F)(F)F)=NCC2)c(C)c1 | -29.9% |  |
| CCOc1ncccc1C(=O)OCC(=O)c1c[nH]c2ccccc12 | 10.8% |  |
| COc1ccc(N2CCN(C(=O)C3CCN(C(=O)c4ccccc4Cl)CC3)CC2)cc1 | -22.1% |  |
| COCCOCCn1cnc2ccccc21 | -17.7% |  |
| O=C(NCc1nnc(SCC(=O)N2CCCc3ccccc32)o1)c1ccccc1F | 2.14% |  |
| Cc1nn(C)c(Oc2ccc(Cl)cc2)c1C=O | -24.7% |  |
| CC(C)(C)C(=O)/C(C#N)=C/c1ccc(O)cc1 | -9.28% |  |
| Nc1nonc1C(=O)NCCc1ccccc1 | 2.03% |  |
| CC1(C(=O)Nc2cccc3c2CCCC3)CCN1C(=O)CCc1ccc(Cl)cc1Cl (stereo not given) |  | 23.1 µM (active) |
| c1ccc2c(c1)OC1OC2Oc2ccccc21 | -15.1% |  |
| Cc1cc(Br)cn2c(Cc3cccc(F)c3)c(-c3cccc(Br)c3)nc12 |  | 23.1 µM (active) |
| CCOC(=O)CSc1nc2c(c(=O)n(Cc3ccccc3Cl)c(=O)n2C)n1C | -3.48% |  |
| CCCCCCCCCCCCN1C(=O)CSC1c1cccnc1 (stereo not given) |  | 16.4 µM (active) |
| COc1ccc(-n2c(C)nc3c(cnn3-c3ccc(F)cc3)c2=O)cc1 |  | 16.4 µM (active) |
| Cc1ccc(C(=O)OCC(=O)NCc2ccc3c(c2)OCO3)s1 | -5.24% |  |
| Cc1ccc(OCC(=O)Nc2cccc3c2CCCC3)cc1C | -27% |  |
| N#C/C(=C/c1cccc([N+](=O)[O-])c1)c1nnc2n1CCCCC2 |  | 13 µM (active) |
| CCc1c(C)n([O-])c2c([n+]1=O)CCCCC2 | 4.34% |  |
